Data from PubChem BioAssay AID2587 (National Center for Advancing Translational Sciences (NCATS), 2010).
Activity calls are given as the source filed them. Calls follow the shape of the dose curve; as a rule, active = well fitted curve in the direction sought with a large enough effect; inactive = no such curve, though single readings can be large or run the other way.

The compounds below were run against Lysosomal acid glucosylceramidase (Homo sapiens) (UniProt P04062) (assay: qHTS Assay for Inhibitors and Activators of N370S glucocerebrosidase as a Potential Chaperone Treatment of Gaucher Disease: Chaperone Activity in Gauche Fibroblasts After Multi-day Incubation with Compound). Conditions: GC immunofluorescence, 5 days.
Lysosomal acid glucosylceramidase (Homo sapiens), sequence (P04062 whole entry N409S): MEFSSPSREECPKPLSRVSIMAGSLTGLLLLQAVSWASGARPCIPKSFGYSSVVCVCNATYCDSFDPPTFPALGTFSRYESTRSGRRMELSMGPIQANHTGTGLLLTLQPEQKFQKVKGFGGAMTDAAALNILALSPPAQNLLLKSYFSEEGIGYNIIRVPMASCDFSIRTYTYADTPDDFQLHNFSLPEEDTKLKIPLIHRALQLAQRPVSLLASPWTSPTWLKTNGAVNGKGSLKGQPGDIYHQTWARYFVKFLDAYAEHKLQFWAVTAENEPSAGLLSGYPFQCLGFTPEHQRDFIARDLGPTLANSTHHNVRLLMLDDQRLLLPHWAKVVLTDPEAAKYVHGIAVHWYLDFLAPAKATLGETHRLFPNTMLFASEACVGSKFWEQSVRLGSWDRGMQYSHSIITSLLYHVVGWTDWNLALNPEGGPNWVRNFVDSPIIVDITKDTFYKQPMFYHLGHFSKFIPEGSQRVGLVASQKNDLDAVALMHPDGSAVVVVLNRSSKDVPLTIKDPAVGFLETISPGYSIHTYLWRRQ
Excerpt: NIH Chemical Genomics Center [NCGC] NIH Molecular Libraries Probe Production Centers Network [MLPCN] MLPCN Grant: MH086442-01 Assay Submitter (PI): Wei Zheng Glucocerebrosidase (GC) catalyzes the hydrolysis of beta-glucocerebroside to glucose and ceramide in lysosomes. Mutations in the glucocerebrosidase gene result in Gaucher disease, an autosomal recessive lysosomal storage disorder. Many of the mutations encountered in patients with Gaucher disease are missense alterations that may cause misfolding, decreased stability and/or mistrafficking of this lysosomal protein. […] These inhibitors include iminosugar analogs and three non-iminosugar inhibitors identified from a previous HTS of 62,000 compounds with the wild type recombinant enzyme. However, the enhancement of enzyme activity by the chaperone action of an enzyme inhibitor must be balanced against the direct inhibition of the enzyme. An enzyme activator could also function as a chaperone by binding to the enzyme and helping to correct its misfolding and mistrafficking. […] This assay attempts to quantitate translocated glucocerebrosidase protein in patient-derived fibroblasts following extended compound incubation. […]
NCGC Assay Protocol Summary: 1. […] Visualized using a fluorescence microscope and the intensity of fluorescence in the selected areas were calculated. […]
For S=C(NCCCc1cnc[nH]1)NCCCN(Cc1ccc(Cl)c(Cl)c1)c1ccc(Br)cn1, the Potency was 0.316 µM (active). For O=S(=O)(c1ccc2ccccc2c1)N1CCN(c2nc(-c3cccs3)nc3ccccc23)CC1, the Potency was 0.501 µM (active).
